In the supplement of paper PMC6555819:

Each sequence was assayed on RARb homodimer (NR concentration 270 nM) (assay: PBM binding z-score (relative to random genomic background probes); higher = stronger binding; sequences stand for … in GC…GCGATTGACAGCGTAGAATGAAGG).
In short: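 Each nuclear receptor dimer, without ligand, was incubated for 1 h on custom Agilent 4×180K protein-binding microarrays. Binding was detected with antibodies against each partner (one per run), and scanned fluorescence was regression-normalized. The binding z-scores are referenced to random human genomic background probes.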
Sequence CGAGACAGGTGAAAGGTAACTCAGTCTGGTACGC has a PBM binding z-score of 0.817. TGAATGAGGTTATAAGAGCAGGGAACGTTGCAAA gave a PBM binding z-score of 0.269. CCTGCTAGGTGATGGTCAGCTAATCTACAGTATG was tested, and the PBM binding z-score was -0.121. TCTGCTAGGTCAGTTGGTCAACTAACGAGCTGCC was tested, and the PBM binding z-score was 2.71. With TCATGTAGATCAATAGAGGTTAAGAAAGTGCGCT the PBM binding z-score was 1.44. TGAATGAGGTTAGAAGATCAGGGAACGTTGCAAA was tested, and the PBM binding z-score was 0.0495. CCGACAGGGGCAGAAAGGTTACCATACCATCCGG gave a PBM binding z-score of 2.48. Sequence CCGGCTGGGGCAAGGTTACCATAACGCACAGCCA has a PBM binding z-score of 1.41. In the case of TTACCAAGGTGTGCTGAGGTCGTTGATCCAACTC, the PBM binding z-score is reported as 1.18. In the case of GGAACGAAGGCAAGTTGATAGCAGAGTTTGATGG, the PBM binding z-score is reported as -0.711. With ATATGCAGGTTACATCCGGGTCATTCAGGCTATG the PBM binding z-score was 2.86. CCTACTGGGCCACGAAAGTTCATTGATTCAGTGA showed a PBM binding z-score of 3.23. In the case of ATATGTAGGTTGCATCCGGGTCATTCAGGCTATG, the PBM binding z-score is reported as 2.16. TCTTATAGGTAATACAGGTGAAAGTCGGCATCTA was tested, and the PBM binding z-score was 0.728. In the case of TCGAGTAGGTTAGTCGAGGCATTCAGCCAACATA, the PBM binding z-score is reported as -0.449. Sequence CCAAGTAGGTTATGGGGCATTCAGGCAACGGTGA has a PBM binding z-score of 0.93. With ATTTGTAGGTTAAGGGTCATTCAGGTTGGTTCGC the PBM binding z-score was 3.97. Work on TCTTGTAGATCAAGCAGATTAAGAAAGCCTGAGT yielded a PBM binding z-score of -0.625. GTACCAAGGTGAATAGGTCGATGATGAGTAGGCG showed a PBM binding z-score of 1.77. Sequence CATACAGGATCAGCTAGGCCAGAGTAGGGACGGC has a PBM binding z-score of -0.0161. Sequence ACAGACAGGTGAGTGAATGTAACTCAGCTGGACG has a PBM binding z-score of -0.316. TGAATGAGGTTAAAGATCATGGAACGTGGCGTCG gave a PBM binding z-score of 0.734. CAAACTAGGACACAGAGGTCAAAGTCCGTGCGTA was tested, and the PBM binding z-score was 4.68. CGTCCAAGGTGAATGCTAGGTCAGTGAAAGCATT showed a PBM binding z-score of 2.81. Sequence TTTTGTAGATCAGCAGGTTAAGAAAGCTGGCCAA has a PBM binding z-score of 0.145. With TGAATGAGGTTAGAGATCAGGGAACGTGGCGTCG the PBM binding z-score was 0.675. TCATATAGGTAAATGCCAGGTGAAAGTCCGATCT showed a PBM binding z-score of 0.815. Sequence CCTACTGGGCCACAAAAGGTCATTGATTCAGTGA has a PBM binding z-score of 4.58. In the case of CATACTGGGCCATCAGGTCATTGATATCAACGTT, the PBM binding z-score is reported as 2.78. In the case of ATATGTAGGTTACATCCGCGTCATTCAGGCTATG, the PBM binding z-score is reported as 0.571. GCAGACAGGTGAAACGCAGGTAACTTAGGGTGGC gave a PBM binding z-score of 0.119. ATATGTAGGTTAGCTGGGGTCTTTCAGACTAGGC was tested, and the PBM binding z-score was 0.902. In the case of GCTTGTAGATCAATGTTAAGAAAGACTAAGCTAA, the PBM binding z-score is reported as -0.892. ACCCGGAGGACAAAGGTCAGAGCTACGCCAGTGA gave a PBM binding z-score of 4.67. ACTTACGGGTCAACGATGTTATAGCACGCGTATA showed a PBM binding z-score of 3.01. In the case of CCTACTGGGCCACGAAAGATCATTGATTCAGTGA, the PBM binding z-score is reported as -0.335. Sequence CCTACTGGGCCATCAGGTCCTTGATATCAACGTT has a PBM binding z-score of 0.0749. Sequence GCTTCTAGATCAAGGTTAAGAAAGACTAAGCTAA has a PBM binding z-score of 0.106. In the case of CAAACTAGGTCACCGGAAGCTCAAAGTCCGCATG, the PBM binding z-score is reported as 3.48. CGTCAAAGTTCAACTAAGGGAACGTAAAGCACGC was tested, and the PBM binding z-score was 3.93.
